Experimental data reported in PubChem BioAssay (EPA / NIEHS).
Records with an inconclusive call do not appear. Activity calls are given as the source filed them. How the source made its calls: active means hit-call score of the fitted dose curve at least 0.9, where 1 is the maximum; inconclusive means response in the unintended direction; inactive means score below 0.9.

Experiments:
[1] = TOX21_p53_BLA_p2_viability: Viability Assessment in the Tox21 HCT-116 p53 Agonism Beta-lactamase Assay, Phase 2 (AID 2283591);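 further: actives lower the ATP signal meaning cytotoxicity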
Summary of the method: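 HCT-116 p53-bla cells (4000/well) rested 5 h at 37C, then received compounds in DMSO (217-fold dilution) for 16 h at 37C, 5% CO2. After the CCF4 read, CellTiter-Glo was added; ATP luminescence was read after 30 min at room temperature.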

[2] = TOX21_p53_BLA_p3_viability: Viability Assessment in the Tox21 HCT-116 p53 Agonism Beta-lactamase Assay, Phase 3 (AID 2283593);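 further: cells exposed to compound for 16 h before reading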
Summary of the method: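 HCT-116 cells (4000/well) rested 5 h at 37C, then got DMSO compounds by pin tool (217-fold dilution) for 16 h at 37C, 5% CO2. After the bla read, CellTiter-Glo was added and luminescence read at 30 min, room temperature.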

[3] = target: Cellular tumor antigen p53 (Homo sapiens) (UniProt P04637); assay: TOX21_p53_BLA_p3_ratio: Tox21 HCT-116 p53 Agonism Beta-lactamase Assay, Ratio, Phase 3 (AID 2283596)
Cellular tumor antigen p53 (Homo sapiens), sequence (P04637 whole entry, looked up): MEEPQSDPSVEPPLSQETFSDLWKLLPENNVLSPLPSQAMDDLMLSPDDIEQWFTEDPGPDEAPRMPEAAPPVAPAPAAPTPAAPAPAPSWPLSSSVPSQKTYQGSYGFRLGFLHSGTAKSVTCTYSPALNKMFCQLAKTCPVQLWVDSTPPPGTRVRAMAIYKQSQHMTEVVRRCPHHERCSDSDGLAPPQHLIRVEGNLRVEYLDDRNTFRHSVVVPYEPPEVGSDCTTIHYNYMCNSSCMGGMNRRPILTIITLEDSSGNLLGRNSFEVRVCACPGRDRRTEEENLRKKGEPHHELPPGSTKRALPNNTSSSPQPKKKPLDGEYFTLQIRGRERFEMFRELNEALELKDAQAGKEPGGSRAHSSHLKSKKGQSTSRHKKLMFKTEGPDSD
Summary of the method: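 Cells were seeded at 4000/well, rested 5 h at 37C, then dosed with DMSO compound solutions (217-fold dilution) for 16 h. CCF4-AM substrate was loaded for 2 h at room temperature, and the 460/530 nm emission ratio was fitted for gain of signal versus DMSO.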

[4] = TOX21_p53_BLA_p4_viability: Viability Assessment in the Tox21 HCT-116 p53 Agonism Beta-lactamase Assay, Phase 4 (AID 2283597);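 further: hits lower the luminescence signal meaning cytotoxicity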
Summary of the method: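 4000 HCT116 cells per well; 5 h attachment; compounds from DMSO, 217-fold dilution; 16 h at 37C. Then CCF4-AM, 2 h RT, followed by CellTiter-Glo, 30 min RT, luminescence. Decrease = cytotoxicity.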

[5] = target: Cellular tumor antigen p53 (Homo sapiens) (UniProt P04637); assay: TOX21_p53_BLA_p5_ratio: Tox21 HCT-116 p53 Agonism Beta-lactamase Assay, Ratio, Phase 5 (AID 2283599)
Summary of the method: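 HCT-116 cells carrying a p53-inducible beta-lactamase reporter were seeded at 4000 cells/well and dosed after 5 h with compound in DMSO (217-fold dilution). After 16 h at 37C, CCF4-AM substrate was added for 2 h, and the 460/530 nm emission ratio was scored as gain-of-signal versus DMSO.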

[6] = TOX21_p53_BLA_p5_viability: Viability Assessment in the Tox21 HCT-116 p53 Agonism Beta-lactamase Assay, Phase 5 (AID 2283600)
Summary of the method: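 Decreased CellTiter-Glo luminescence denotes lost viability. Exposure: 16 h at 37C, 5% CO2, with compounds from DMSO stocks diluted 217-fold in wells of 4000 cells.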

[7] = target: Cellular tumor antigen p53 (Homo sapiens) (UniProt P04637); assay: TOX21_p53_BLA_p4_ratio: Tox21 HCT-116 p53 Agonism Beta-lactamase Assay, Ratio, Phase 4 (AID 2283601)
Summary of the method: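 HCT116 cells carrying an inducible beta-lactamase reporter were plated at 4000 cells/well, rested 5 h, then exposed to compounds in DMSO (217-fold dilution) for 16 h at 37C. CCF4-AM substrate was loaded 2 h at room temperature; 460/530 nm emission ratio scored gain-of-signal versus DMSO.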

Measured: outcome

CC(C)C[C@H]1C(=O)N2CCC[C@H]2[C@]2(O)O[C@](NC(=O)[C@@H]3C[C@@H]4c5cccc6[nH]cc(c56)C[C@H]4N(C)C3)(C(C)C)C(=O)N12
inactive: all assays above

O=C1CCCCC1Cl (stereo unspecified)
inactive: [1] | [2] | [3] | [4]
